SARS PLpro yeast: blocks SARS-CoV papain-like protease in a yeast assay. S. cerevisiae expressing SARS-CoV PLpro, growth rescue. 0.19% of 330,000 active. Potency, µM (doses to about 32.9 µM), for inactives: top-dose activity, positive = growth rescue, hits mostly activators; calls by dose curve; also: potency is read from the fitted curve at half-maximal effect; 0% is about no effect; nearly all actives have a fitted effect of over 55% in size
Pf growth 96h: P. falciparum growth inhibition at 96 hour, primary screen for plastid delayed-death inhibitors. P. falciparum luciferase reporter growth, 96 h. Potency, µM (top dose mostly 28.7 µM), inactives show at the highest dose activity change, negative = inhibition, hits mostly inhibitors. 6.9% of 320,000 active. AID 504834; also: potency is read from the fitted curve at half-maximal effect; % is scaled to controls: 0 for no effect and ±100 for the full control effect
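P. falciparum expressing integrated firefly luciferase grown in erythrocytes (2% hematocrit, 0.05% parasitemia final) with compounds for 96 hours at 37 C, 5% CO2. Growth inhibition read as loss of luminescence after adding luciferase detection reagent.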
Pf growth 48h: P. falciparum growth inhibition at 48 hours (one generation). P. falciparum luciferase growth in erythrocytes, 48 h. AID 504832. 5.9% of 310,000 active. Potency, µM (titrated, usually from 28.7 µM), inactives show at the highest dose activity change, negative = inhibition, actives largely listed as inhibitors; also: potency is read from the fitted curve at half-maximal effect; % is scaled to controls: 0 for no effect and ±100 for the full control effect
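Luminescence readout; reporter = integrated firefly luciferase in P. falciparum. RBC culture at 2% hematocrit, 0.1% parasitemia final, 37 C/5% CO2; decreased signal taken as growth inhibition.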
Shiga inhibitor: inhibitors of Shiga toxin in Vero cells; Vero cells, Shiga toxin protein synthesis inhibition reporter; inhibition, % at 38.7 µM; 9.2% of 290,000 active; AID 2315; in the data active = inhibition mostly above about 28%, no sharp cut-off; inactive = mostly below about 43%; also: 0% is about no effect
CHX counter: affects cycloheximide protein synthesis inhibition readout, counter-screen. cell reporter, cycloheximide protein synthesis inhibition counterscreen. AID 2314. 12% of 300,000 active. max response, %; in the data active = max response mostly above about 13%, no sharp cut-off; inactive = mostly below about 14%; also: read at 38.3 µM for the half of the compounds with a filed dose; 0% is about no effect
NS1 inh: inhibitors of influenza NS1 protein function; Potency, µM (top dose mostly 46.1 µM), for the others: at the highest dose activity, positive = more growth; 0.4% of 270,000 active; calls by dose curve; also: potency is read from the fitted curve at half-maximal effect; actives are rising curves; nearly all actives have a fitted effect of over 50% in size
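A cell-based growth assay was used: compounds that relieve NS1-induced slow growth of budding yeast raise OD600. Assay medium was yeast nitrogen base with ammonium sulphate and -URA supplement, pH 6.0, with 2% galactose.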
Numbers without * were called inactive; u = inconclusive; x = not tested or not shown; [ ] = dose if it differs, or a comment. Compounds with a hit are over-represented: about 21% of the library has one in this group of screens. Unless noted, calls follow the shape of the dose curve; as a rule, active = well fitted inhibition curve with a large enough effect; inconclusive = small, poorly fitted or top-dose-only effect, or another doubt; inactive = no such curve, though single readings can be large or run the other way.

SMILES | SARS PLpro yeast | Pf growth 96h | Pf growth 48h | Shiga inhibitor | CHX counter | NS1 inh
O=C(O)COn1c(-c2ccccc2)nc2ccc([N+](=O)[O-])cc21 | -1% | 7% | 20% | 49* | 25* | -4%
CCN1CCCc2cc(CN(CCN3CCOCC3)C(=O)Nc3ccc(C)c(C)c3)ccc21 | 2% | u | x | -1 | 1 | -9%
CCNC(=S)N1CCN(c2nc(-c3ccc(F)cc3)cs2)CC1 | -5% | 8% | -11% | 21 | 9.7* | 12%
CC(Oc1ccccc1)C(=O)Nc1nc2c(s1)C(=O)CC(C)(C)C2 (stereo not given) | 4% | -18% | 22% | -6 | -2 | -2%
COc1ccc(NC2=NC3(CCCCC3)N=C(N)N2)cc1 | 1% | u | 0.93µM* | -13 | -1 | u
COc1ccc(-n2c(SCC(=O)Nc3nccs3)nc3c(c2=O)SC(C)C3)cc1 (stereo not given) | 12% | 1µM* | 1.7µM* | 15 | 1 | -3%
CCCCC(=O)Nc1cccc(-c2csc(-c3ccccc3)n2)c1 | -19% | u | u | 61* | 12 | -2%
O=C(NC(=S)N1CCCCC1)c1csc([N+](=O)[O-])c1 | 1% | 5.2µM* | 15µM* | 8 | -2 | 3%
CCc1ccc2c(c1)C(=O)c1ccccc1C2=O | 0% | -21% | 257% | 14* | 43* | 4%
Cc1nn(CC(=O)Nc2ccc(Cl)cn2)c(C)c1[N+](=O)[O-] | -1% | -29% | x | -5 | -5 | 13%
Cc1ccc(/C=N/n2cc(-c3ccccc3)[nH]c2=S)s1 | 29% | u | u | 108* | 39* | x
COc1cc(/C=N/n2cc(-c3ccccc3)[nH]c2=S)cc(OC)c1O | -3% | u | 12µM* | 36 | 62* | 3%
Cc1ccc(C)c(NC(=O)CN(C)C(=O)c2ccc(-c3cccc(C(F)(F)F)c3)o2)c1 | -2% | 1.3µM* | 1.9µM* | x | x | x
COC(=O)C(Cc1ccccc1)NC(=O)CNC(=O)c1ccccc1OC (stereo not given) | -19% | 16% | 16% | -9 | 12 | -6%
COCCCN(Cc1cccs1)S(=O)(=O)c1csc(C(N)=O)c1 | -1% | u | 19% | -11 | -4 | 8%
COC(=O)CCc1ccc(O)cc1 | -3% | 32% | 23% | -5 | -2 | -10%
O=C(NC(=O)c1cccc(F)c1)OC[C@@H]1CCCN2CCCC[C@H]12 | 26% | u | 7% | -13 | -5 | -5%
COC(=O)[C@]1(C)N[C@H](CN(C)C(=O)C2CCCCC2)[C@@H]2C(=O)N(Cc3ccccc3)C(=O)[C@@H]21 | 4% | x | x | x | x | x
CCCOC(=O)c1ccccc1 | x | 2% | -1% | -2 | -4 | x
CC(=O)Nc1ccc(S(=O)(=O)NCCCN2CCN(Cc3ccccc3)CC2)cc1Cl | 2% | 1% | 7% | 64 | -2 | 1%
COc1cccc(NC(=O)C2CCN(S(=O)(=O)c3ccc4[nH]c(=O)ccc4c3)CC2)c1 | 3% | 9.3µM* | u | -6 | -2 | -1%
Cc1ccc(-c2nc3cccnc3s2)cc1NS(C)(=O)=O | 0% | 116% | 112% | 62* | 33* | 2%
CCOc1cc(C(=O)NCc2ccccc2)ccc1OCC(=O)N1CCOCC1 | 0% | 3% | -8% | 21 | 2 | x
CCOc1ccc(S(=O)(=O)N2CCCCCC2)cc1 | 7%[6.58 µM] | u | x | -14 | 9 | -8%
COc1ccc(C(=O)N2CCOC2CNC(=O)C(=O)NCCc2ccccc2OC)cc1 (stereo not given) | 0% | -1% | u | -4 | -2 | 2%
SMILES | SARS PLpro yeast | Pf growth 96h | Pf growth 48h | Shiga inhibitor | CHX counter | NS1 inh
Cc1ccnc(NC(=O)Nc2ccc(Br)cc2Cl)c1 | 1% | 49% | 434% | 91* | 47* | x
CC(C)CC(=O)Nc1nnc(S(=O)(=O)N2c3ccccc3CC2C)s1 (stereo not given) | 2% | 9.3µM* | 53% | -5 | -1 | -2%
Cc1ccc(N(C(=O)c2snc(C(N)=O)c2N)C(C(=O)NC2CCCC2)c2ccco2)cc1 (stereo not given) | 3% | 15% | 13µM* | -3 | 8 | 3%
Cc1cccc(C(=O)N2CCCC(N3CCN(Cc4ccc5c(c4)OCO5)CC3)C2)n1 (stereo not given) | 3% | u | 0% | 35 | 25* | 0%
COc1ccc2c(CSc3nnc(-c4cccnc4)n3-c3ccccc3F)cc(=O)oc2c1 | 8% | 6.6µM* | u | -7 | -5 | 3%
COc1cc(NC2c3ccccc3C(=O)N2Cc2ccc3c(c2)OCO3)cc(OC)c1 (stereo not given) | -1% | -39% | 0% | 25 | 5 | 3%
O=[N+]([O-])c1cccc(-c2nc(-c3ccncc3)no2)c1 | -5% | 134% | 52% | 12 | 6 | -9%
CCOC(=O)C1CCCN(C/C=C/c2ccccc2)C1 (stereo not given) | 3% | u | 21% | -7 | -3 | 8%
O=C1C(Nc2ccccc2)=C/C(=N/S(=O)(=O)c2cccs2)c2ccccc21 | -76% | 0.52µM* | 0.52µM* | 16 | 11 | -41%
O=C(/C=C/c1cccc(F)c1)N1CCN(c2ccccn2)CC1 | -2% | -4% | 20% | 43* | 22* | 5%
O=C(NCc1ccc(F)cc1)C1CCN(c2cnccn2)CC1 | 1% | -26% | 4% | -24 | -2 | 2%
CC(=O)c1c(C)[nH]c(C(=O)Nc2cccc(C#N)c2)c1C | 1% | u | u | 52 | 1 | 6%
COc1cccc(C2c3[nH]c4ccccc4c3C[C@H]3C(=O)N(c4ccccc4C(=O)NCCCN4CCOCC4)C(=O)N23)c1 (stereo not given in full) | 6% | 12µM* | 15µM* | -4 | -3 | -11%
O=C(NC1CCCC1)C(c1ccc(N2CCOCC2)cc1)N(Cc1ccco1)C(=O)c1ccco1 (stereo not given) | -5% | x | u | -18 | 14 | -1%
Nc1c(-c2ccc(Cl)cc2)cnn1-c1ccccc1 | -4% | 207% | 10%[0.00184 µM] | 114* | 37* | -5%
CC(=O)Nc1ccc(C(=O)CSc2ncn(-c3ccccc3)n2)cc1 | -6% | 13µM* | 33% | 8 | 23* | 2%
CC(C)c1ccc(OCC(=O)N(Cc2ccco2)C2CCS(=O)(=O)C2)cc1 (stereo not given) | 2% | u | 6% | 4 | -1 | -5%

Screens: PubChem, National Center for Advancing Translational Sciences (NCATS)
